GDH-TPI counter-1 = GDH-TPI coupling enzyme inhibitors, primary screen, artefact control for M. tuberculosis FBA inhibitor project, biochemical, absorbance, full deck | actives 1.2% (n = 360,000) | GDH-TPI coupled enzyme counterscreen, NADH absorbance | inhibition, % at 4.8 µM; in the data active = inhibition above about 30%
Mtb bLac sens = beta-lactam sensitization of Mtb H37Rv, H37Rv; M. tuberculosis H37Rv growth with meropenem, percent inhibition; inhibition, % at 25 µM; actives 0.27% (n = 330,000); call rule not given here;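 note: growth measured after seven days incubation then overnight dye step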
FBA Mtb inh = Mtb FBA enzyme inhibitors, primary screen, biochemical, fluorescence, strain H37Rv; Fructose-bisphosphate aldolase (Mycobacterium tuberculosis (strain ATCC 25618 / H37Rv)), …; purified M. tuberculosis FBA, fluorescence read-out; inhibition, % at 1 µM; actives 2.3% (n = 360,000); AID 588726, 2011
Target sequence (P9WQA3 whole entry, looked up): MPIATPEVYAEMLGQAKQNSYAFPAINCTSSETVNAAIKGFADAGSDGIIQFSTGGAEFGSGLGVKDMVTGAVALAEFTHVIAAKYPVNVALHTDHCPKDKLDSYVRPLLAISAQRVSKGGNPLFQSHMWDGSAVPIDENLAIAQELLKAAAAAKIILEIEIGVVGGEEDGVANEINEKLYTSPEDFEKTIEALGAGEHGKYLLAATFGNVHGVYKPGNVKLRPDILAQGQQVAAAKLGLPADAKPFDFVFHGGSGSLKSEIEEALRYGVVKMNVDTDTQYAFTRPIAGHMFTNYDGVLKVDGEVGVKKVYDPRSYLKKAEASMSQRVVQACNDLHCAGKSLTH
Mtb UGM inh = M. tuberculosis UGM enzyme inhibitors, primary screen, biochemical, fluorescence polarization, single point. UDP-galactopyranose mutase (Mycobacterium tuberculosis (strain ATCC 25618 / H37Rv)), …. purified UGM, fluorescence polarization probe displacement. inhibition, % at 10 µM. actives 0.06% (n = 320,000). AID 504406, 2011; in the data active = inhibition above about 10%, passing the limit was not always enough; inconclusive = no clear call, values can overlap the other calls
Rv3671c inh = Rv3671c serine protease inhibitors, primary screen, biochemical, fluorescence polarization, M. tuberculosis H37Rv. P9WHR9. inhibition, % at 5.96 µM. actives 0.048% (n = 320,000). AID 2606, 2010; in the data active = inhibition above about 38%;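 note: extracellular domain of Rv3671c used as enzyme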
Mtb FBA confirm = M. tuberculosis aldolase blockers, biochemical, fluorescence, strain H37Rv, confirmation; shares compounds with FBA Mtb inh; purified M. tuberculosis FBA, fluorescence read-out; inhibition, % at 1 µM; actives 78% (n = 5,600); AID 651616, 2012
GDH-TPI counter-2 = GDH-TPI coupling enzyme inhibitors, artefact control for M. tuberculosis FBA inhibitor project, biochemical, fluorescence, high throughput. shares compounds with FBA Mtb inh. inhibition, % at 1 µM. actives 81% (n = 5,600). GDH-TPI coupled enzyme counterscreen; in the data active = inhibition above about 10%
A number is an active result; n = inactive; u = inconclusive; x = not tested or not shown; + = active, no number. A selection: hits, their analogues and other compounds. The true share with any hit is near 3.5%. Cut-off read from the data, not from the text of the source, unless noted: active = inhibition above about 27%; inactive = the rest.

SMILES | GDH-TPI counter-1 | Mtb bLac sens | FBA Mtb inh | Mtb UGM inh | Rv3671c inh | Mtb FBA confirm | GDH-TPI counter-2
O=C(CN1C(=O)C2C3C=CC(C3)C2C1=O)Nc1ccc2nccnc2c1 (stereo not given) | n | n | 26.9 | n | n | + | +
CN(NC1OC(=O)c2ccccc21)c1ccccc1[N+](=O)[O-] (stereo not given) | n | n | n | n | n | x | x
COc1ccc(C(C[N+](=O)[O-])c2c(-c3ccccc3)cc3ccccn23)cc1OC (stereo not given) | n | n | n | n | n | x | x
O=C(CNC(=O)c1ccccc1)NCCCSc1ccccc1 | n | n | n | n | n | x | x
CC1Cc2ccccc2N1C(=O)CSc1nccc(=O)[nH]1 (stereo not given) | n | n | n | n | n | x | x
N#CCc1nn2c(-c3ccccc3)ccnc2c1C#N | n | n | 68.7 | n | n | 120.9 | 91.5
CCOc1ccc(N(CC(=O)N/N=C/c2cccnc2)S(C)(=O)=O)cc1 | n | n | n | n | n | x | x
Cc1nn(CCO)c2nc(-c3cccs3)cc(C(F)(F)F)c12 | n | n | 100.3 | n | n | 179.5 | 168.4
Cc1c(Br)c([N+](=O)[O-])nn1CC(=O)NC1CCCCCC1 | n | n | n | n | n | x | x
COc1c(O)cc(O)c2c(=O)cc(-c3ccccc3)oc12 | n | n | n | x | n | x | x
S=C(c1ccc(-c2ccc(Br)cc2)o1)N1CCCCC1 | n | n | 59 | n | n | n | n
O=C(CSc1ccc(-c2nc3ccccc3[nH]2)cn1)Nc1ccc(S(=O)(=O)N2CCCC2)cc1 | n | n | n | n | n | x | x
COc1ccc2cc(C(=O)C3CCCN(Cc4cnc(C)s4)C3)ccc2c1 (stereo not given) | n | n | 41 | n | n | + | +
CC(=O)Oc1ccc(C2C3=C(CC(C)(C)CC3=O)Nc3cc4c(cc32)OCCO4)cc1 (stereo not given) | 43.0 | n | 46.6 | n | n | 71.9 | 63.0
O=C(Cc1ccc(Cl)cc1)Nc1ccc2c(c1)C(=O)NC2=O | n | n | 59.8 | n | n | 51.2 | 35.1
Cc1cccc(Cn2c(-c3ccc[nH]c3=O)nc3ccccc32)c1 | n | n | 100.9 | n | n | + | +
Cc1ccc2nc3[nH]c(=O)[nH]c(=O)c3c(N)c2c1 | n | x | 105 | x | x | n | n
CCOC(=O)c1nnn2c1nc(N1CCOCC1)c1ccccc12 | n | n | n | n | n | x | x
Cc1ccc(N2CC(NS(=O)(=O)c3cccnc3)CC2=O)cc1C (stereo not given) | n | n | n | n | n | x | x
CN1CCc2c(sc3nc(SCC(=O)N4CCOCC4)nc(N)c23)C1 | n | n | 53.9 | n | n | n | n
COc1cc2oc(=O)ccc2cc1[C@@H](O)[C@@H]1OC(C)(C)OC1(C)C | n | n | 29.5 | n | n | 79.2 | 40.1
c1ccc(-c2nnc(-c3ccco3)o2)cc1 | n | n | 42 | n | n | 64 | 49
Brc1c(CSc2nc3ccccc3s2)nc2ncccn12 | n | n | 28 | n | n | 108 | 82
COc1ccc2c(c1)cc(C(=O)N[C@@H](CCSC)C(=O)N1CCC(C(=O)O)CC1)n2C | n | n | 64.2 | n | n | n | n
Oc1ccc(Br)cc1C=Nc1ccc2c3c(cccc13)CC2 | n | n | 38.4 | x | n | + | +
SMILES | GDH-TPI counter-1 | Mtb bLac sens | FBA Mtb inh | Mtb UGM inh | Rv3671c inh | Mtb FBA confirm | GDH-TPI counter-2
O=C(N/N=C\c1ccc(-c2ccccc2[N+](=O)[O-])o1)C1COc2ccccc2O1 (stereo not given) | n | n | n | n | n | x | x
Cc1ccc(-c2ccc(CO)o2)cc1N | n | n | 30.1 | n | n | 187.3 | 121.0
Cc1ccc2nc(C3CCCN3Cc3nc(CCC(C)C)no3)[nH]c2c1 (stereo not given) | n | n | n | n | n | x | x
CC1CCC2(CC1)NC(=O)N(CC(=O)Nc1ccccc1-c1ccccc1)C2=O (stereo not given) | n | n | 55 | n | n | n | n
O=C(N/N=C/c1cn(Cc2cccc(F)c2)c2ccccc12)c1cc(O)cc(O)c1 | n | n | n | n | x | x | x
CC(C)NC(=O)NC(=O)COC(=O)C1CCCN1C(=O)c1cccs1 (stereo not given) | n | n | n | n | n | x | x
CCCCc1cc(=O)oc2cc(C)cc(OCC(=O)N3CCC(C(=O)O)(c4ccccc4)CC3)c12 | n | n | 62.4 | n | n | 51.8 | 34.1
